# In PubChem BioAssay (NCATS):
# Inconclusive results are not listed. Where a call stands in place of a potency, no number is given. Values without a mark were called inactive. Calls of active or inactive are those of the source. Calls follow the shape of the dose curve; as a rule, active = well fitted cell-killing curve with a large enough effect; inconclusive = small, poorly fitted or top-dose-only effect, or effect the other way; inactive = no such curve, though single readings can be large or run the other way.
# How the values were obtained:
# [1] = Quantitative High-Throughput drug screen in 47 multiple myeloma cell lines against the NCATS MIPE library collection: MM1R_ATCC cell viability assay (AID 1918981); also: nearly all actives have a fitted effect of over 35% in size; also: potency is read from the fitted curve at half-maximal effect
# Outline: (§1)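 500 cells/well per myeloma line exposed to pinned MIPE 4.0 compounds for 48 h at 37 °C, 5% CO2. Viability read as ATP by CellTiter-Glo luminescence, normalised to DMSO-only (100%) and media-only (0%) wells.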
# [2] = Quantitative High-Throughput drug screen in 47 multiple myeloma cell lines against the NCATS MIPE library collection: LP1_DSMZ cell viability assay (AID 1918982); also: nearly all actives have a fitted effect of over 35% in size; also: potency is read from the fitted curve at half-maximal effect
# Outline: as §1
# [3] = Quantitative High-Throughput drug screen in 47 multiple myeloma cell lines against the NCATS MIPE library collection: KMS34_JCRB cell viability assay (AID 1918985); also: nearly all actives have a fitted effect of over 40% in size; also: potency is read from the fitted curve at half-maximal effect
# Outline: as §1
# [4] = Quantitative High-Throughput drug screen in 47 multiple myeloma cell lines against the NCATS MIPE library collection: OCIMY7_PLB cell viability assay (AID 1918987); settings: OCI-MY7 myeloma viability, CellTiter-Glo ATP, 48 h; viability (% of DMSO): at 45.8 µM (top of the series); also: nearly all actives have a fitted effect of over 65% in size
# Outline: as §1
# [5] = Quantitative High-Throughput drug screen in 47 multiple myeloma cell lines against the NCATS MIPE library collection: OCIMY5_PLB cell viability assay (AID 1918988); also: nearly all actives have a fitted effect of over 65% in size; also: potency is read from the fitted curve at half-maximal effect
# Outline: as §1
# [6] = Quantitative High-Throughput drug screen in 47 multiple myeloma cell lines against the NCATS MIPE library collection: OPM1_PLB cell viability assay (AID 1918989); also: nearly all actives have a fitted effect of over 40% in size; also: potency is read from the fitted curve at half-maximal effect
# Outline: as §1
# [7] = Quantitative High-Throughput drug screen in 47 multiple myeloma cell lines against the NCATS MIPE library collection: SKMM1_PLB cell viability assay (AID 1919863); settings: SKMM1 myeloma viability, CellTiter-Glo ATP, 48 h; viability: hits give low values; also: nearly all actives have a fitted effect of over 35% in size; also: potency is read from the fitted curve at half-maximal effect
# Outline: as §1
# [8] = Quantitative High-Throughput drug screen in 47 multiple myeloma cell lines against the NCATS MIPE library collection: UTMC2_PLB cell viability assay (AID 1919868); settings: CellTiter-Glo ATP luminescence, 48 h; viability (% of DMSO control): at 45.8 µM (top of the series); also: nearly all actives have a fitted effect of over 55% in size; also: potency is read from the fitted curve at half-maximal effect
# Outline: as §1
# [9] = Quantitative High-Throughput drug screen in 47 multiple myeloma cell lines against the NCATS MIPE library collection: PE2_PLB cell viability assay (AID 1919869); also: nearly all actives have a fitted effect of over 35% in size; also: potency is read from the fitted curve at half-maximal effect
# Outline: as §1
# [10] = Quantitative High-Throughput drug screen in 47 multiple myeloma cell lines against the NCATS MIPE library collection: PCM6_Riken cell viability assay (AID 1919870); also: nearly all actives have a fitted effect of over 30% in size; also: potency is read from the fitted curve at half-maximal effect
# Outline: as §1
# [11] = Quantitative High-Throughput drug screen in 47 multiple myeloma cell lines against the NCATS MIPE library collection: RPMI8226_ATCC cell viability assay (AID 1919871); also: nearly all actives have a fitted effect of over 30% in size; also: potency is read from the fitted curve at half-maximal effect
# Outline: as §1
# [12] = Quantitative High-Throughput drug screen in 47 multiple myeloma cell lines against the NCATS MIPE library collection: OPM2_DSMZ cell viability assay (AID 1919872); also: nearly all actives have a fitted effect of over 30% in size; also: potency is read from the fitted curve at half-maximal effect
# Outline: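 We plated 500 myeloma cells per well, pinned in MIPE 4.0 compounds, and incubated for 48 hours at 37C. ATP was then quantified with CellTiter-Glo, with DMSO and media-only wells defining 100% and 0%.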
# [13] = Quantitative High-Throughput drug screen in 47 multiple myeloma cell lines against the NCATS MIPE library collection: KMS11_JCRBsus cell viability assay (AID 1919873); also: nearly all actives have a fitted effect of over 50% in size; also: potency is read from the fitted curve at half-maximal effect
# Outline: as §1
# [14] = Quantitative High-Throughput drug screen in 47 multiple myeloma cell lines against the NCATS MIPE library collection: KMS28BM_JCRB cell viability assay (AID 1919874); also: nearly all actives have a fitted effect of over 35% in size; also: potency is read from the fitted curve at half-maximal effect
# Outline: as §1
# [15] = Quantitative High-Throughput drug screen in 47 multiple myeloma cell lines against the NCATS MIPE library collection: KMS28PE_JCRB cell viability assay (AID 1918983); also: nearly all actives have a fitted effect of over 35% in size; also: potency is read from the fitted curve at half-maximal effect
# Outline: as §1
# [16] = Quantitative High-Throughput drug screen in 47 multiple myeloma cell lines against the NCATS MIPE library collection: XG1_PLB cell viability assay (AID 1919866); also: nearly all actives have a fitted effect of over 35% in size; also: potency is read from the fitted curve at half-maximal effect
# Outline: as §1
# [17] = Quantitative High-Throughput drug screen in 47 multiple myeloma cell lines against the NCATS MIPE library collection: U266_ATCC cell viability assay (AID 1919864); also: nearly all actives have a fitted effect of over 35% in size; also: potency is read from the fitted curve at half-maximal effect
# Outline: as §1
# [18] = Quantitative High-Throughput drug screen in 47 multiple myeloma cell lines against the NCATS MIPE library collection: XG6_PLB cell viability assay (AID 1919865); also: nearly all actives have a fitted effect of over 40% in size; also: potency is read from the fitted curve at half-maximal effect
# Outline: as §1
# [19] = Quantitative High-Throughput drug screen in 47 multiple myeloma cell lines against the NCATS MIPE library collection: VP6_DJ cell viability assay (AID 1919867); also: nearly all actives have a fitted effect of over 40% in size; also: potency is read from the fitted curve at half-maximal effect
# Outline: as §1
# [20] = Quantitative High-Throughput drug screen in 47 multiple myeloma cell lines against the NCATS MIPE library collection: L363_DSMZ cell viability assay (AID 1918984); also: nearly all actives have a fitted effect of over 40% in size; also: potency is read from the fitted curve at half-maximal effect
# Outline: as §1
smiles,measurement,setting,value
CO[C@H]1C(=O)[C@]2(C)[C@@H](OC)C[C@H]3OC[C@@]3(OC(C)=O)[C@H]2[C@H](OC(=O)c2ccccc2)[C@]2(O)C[C@H](OC(=O)[C@H](O)[C@@H](NC(=O)OC(C)(C)C)c3ccccc3)C(C)=C1C2(C)C,Potency,[1],inactive
same,Potency,[2],inactive
same,Potency,[3],inactive
same,Potency,[4],inactive
same,Potency,[5],inactive
same,Potency,[6],inactive
same,viability,[7],65.2%
same,Potency,[8],inactive
same,Potency,[9],inactive
same,Potency,[10],0.0012 µM (active)
same,Potency,[11],inactive
same,Potency,[12],inactive
same,Potency,[13],inactive
same,Potency,[14],inactive
CN(C)CCC=C1c2ccccc2COc2ccc(CC(=O)O)cc21,Potency,[1],inactive
same,Potency,[2],inactive
same,Potency,[15],inactive
same,Potency,[3],inactive
same,Potency,[6],inactive
same,viability,[7],114%
same,Potency,[16],20.9 µM (active)
same,Potency,[9],inactive
same,Potency,[10],inactive
same,Potency,[11],inactive
same,Potency,[12],inactive
same,Potency,[13],inactive
same,Potency,[14],inactive
COC[C@@H](c1ccc(C(F)(F)F)cc1)N1CCN(C2(C)CCN(C(=O)c3c(C)ncnc3C)CC2)C[C@H]1C,Potency,[1],inactive
same,Potency,[2],inactive
same,Potency,[15],inactive
same,Potency,[6],inactive
same,viability,[7],118%
same,Potency,[17],6.62 µM (active)
same,Potency,[18],16.6 µM (active)
same,Potency,[19],23.5 µM (active)
same,Potency,[10],20.9 µM (active)
same,Potency,[11],inactive
same,Potency,[13],inactive
same,Potency,[14],inactive
COc1cccc([C@@H](C)NCCCc2ccccc2Cl)c1,Potency,[1],inactive
same,Potency,[2],inactive
same,Potency,[15],inactive
same,Potency,[3],inactive
same,Potency,[5],inactive
same,Potency,[6],inactive
same,viability,[7],122%
same,Potency,[11],inactive
same,Potency,[12],inactive
same,Potency,[14],inactive
C[C@H](NC(=O)C(=O)Nc1ccccc1C(C)(C)C)C(=O)N[C@@H](CC(=O)O)C(=O)COc1c(F)c(F)cc(F)c1F,Potency,[1],inactive
same,Potency,[2],9.35 µM (active)
same,Potency,[20],0.833 µM (active)
same,Potency,[6],inactive
same,Potency,[7],16.6 µM (active)
same,Potency,[16],inactive
same,Potency,[9],inactive
same,Potency,[11],14.8 µM (active)
same,Potency,[14],inactive
Cc1ccc(C(=O)Nc2cccc(C(F)(F)F)c2)cc1Nc1nc(-c2cccnc2)nc2c1cnn2C,Potency,[1],18.7 µM (active)
same,Potency,[2],16.6 µM (active)
same,Potency,[15],26.4 µM (active)
same,Potency,[3],16.6 µM (active)
same,Potency,[5],10.5 µM (active)
same,Potency,[6],8.33 µM (active)
same,Potency,[7],14.8 µM (active)
same,Potency,[17],8.33 µM (active)
same,Potency,[18],4.69 µM (active)
same,Potency,[16],10.5 µM (active)
same,Potency,[8],11.8 µM (active)
same,Potency,[9],9.35 µM (active)
same,Potency,[10],20.9 µM (active)
same,Potency,[11],18.7 µM (active)
same,Potency,[12],16.6 µM (active)
O=C(NC1CCOCC1)c1ccc(-c2cc(-c3cn[nH]c3-c3ccccn3)ccn2)cc1,Potency,[1],14.8 µM (active)
same,Potency,[2],14.8 µM (active)
same,Potency,[15],inactive
same,Potency,[4],inactive
same,Potency,[6],inactive
same,Potency,[17],inactive
same,Potency,[18],inactive
same,Potency,[8],inactive
same,Potency,[9],inactive
same,Potency,[10],inactive
same,Potency,[13],inactive
same,Potency,[14],inactive
COc1ccc2c3c1OC1C[C@@H](O)C=C[C@@]31CCN(C)C2 (stereo partly drawn),Potency,[1],inactive
same,Potency,[2],inactive
same,Potency,[15],inactive
same,Potency,[3],inactive
same,Potency,[5],10.5 µM (active)
same,Potency,[6],inactive
same,viability,[7],103%
same,Potency,[17],4.18 µM (active)
same,Potency,[16],5.9 µM (active)
same,Potency,[11],inactive
same,Potency,[12],inactive
same,Potency,[13],inactive
CNC(=O)c1ccc2cc(C3(O)CCn4cncc43)ccc2c1 (stereo not drawn),Potency,[1],inactive
same,Potency,[2],inactive
same,Potency,[15],inactive
same,Potency,[6],inactive
same,Potency,[16],inactive
same,Potency,[9],inactive
same,Potency,[10],inactive
same,Potency,[11],inactive
same,Potency,[12],inactive
same,Potency,[13],inactive
same,Potency,[14],inactive
C[C@]12CCC3c4ccc(O)cc4CCC3C1CCC2=O (stereo partly drawn),Potency,[1],inactive
same,Potency,[2],18.7 µM (active)
same,Potency,[15],11.8 µM (active)
same,Potency,[3],10.5 µM (active)
same,Potency,[5],0.0019 µM (active)
same,Potency,[17],inactive
same,Potency,[18],inactive
same,Potency,[16],inactive
same,Potency,[9],inactive
same,Potency,[10],inactive
same,Potency,[11],20.9 µM (active)
same,Potency,[12],inactive
same,Potency,[13],26.4 µM (active)
same,Potency,[14],20.9 µM (active)
NC(=O)c1cnc(-c2ccc(C3(N)CCC3)cc2)c(-c2ccccc2)c1,Potency,[1],7.43 µM (active)
same,Potency,[2],2.64 µM (active)
same,Potency,[15],0.332 µM (active)
same,Potency,[5],0.187 µM (active)
same,Potency,[18],16.6 µM (active)
same,Potency,[16],inactive
same,Potency,[19],13.2 µM (active)
same,Potency,[9],5.9 µM (active)
same,Potency,[12],20.9 µM (active)
COc1ccc(C2Sc3ccccc3N(CCN(C)C)C(=O)C2OC(C)=O)cc1 (stereo not drawn),Potency,[1],inactive
same,Potency,[2],0.0017 µM (active)
same,Potency,[20],inactive
same,Potency,[3],inactive
same,Potency,[5],10.5 µM (active)
same,Potency,[6],inactive
same,Potency,[17],16.6 µM (active)
same,Potency,[18],inactive
same,Potency,[16],inactive
same,Potency,[19],inactive
same,Potency,[8],16.6 µM (active)
same,Potency,[9],inactive
same,Potency,[10],inactive
same,Potency,[11],inactive
same,Potency,[12],inactive
same,Potency,[13],inactive
same,Potency,[14],inactive
